Screens from PubChem BioAssay.
The list is not random: actives were taken first. Their share in the collection is about 8%.
MCF10A rereplic: inducers of DNA re-replication in MCF 10A breast cells | MCF 10A DNA re-replication, Hoechst nuclear intensity, 48 h | Potency, µM (titrated, usually from 46.1 µM), hits mostly activators | actives 2.9% (n = 350,000); also: nearly all actives have a fitted effect of over 50% in size
HT1080-NT tox: kills 2HG-producing HT-1080-NT fibrosarcoma cells. HT-1080-NT fibrosarcoma viability, CellTiter-Glo ATP luminescence, 48 h. Potency, µM (series often up to 46.1 µM), actives largely listed as cytotoxic. actives 1.6% (n = 360,000). AID 686970;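 also: NT is the 2HG producing partner of a matched IDH1 knockdown line; nearly all actives have a fitted effect of over 55% in size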
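A 48-hour cytotoxicity screen used HT-1080-NT cells plated 2 hours before compound delivery. ATP-based CellTiter-Glo luminescence measured viability, normalized to DMSO and no-cell controls.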
SW480 rereplic: induces DNA re-replication in SW480 colon adenocarcinoma cells; actives 1.8% (n = 340,000); Potency, µM (doses to about 46.1 µM), usual class: activators; SW480 DNA re-replication, Hoechst DNA content imaging, 48 h; also: nearly all actives have a fitted effect of over 55% in size
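SW480 cells exposed to compounds for 48 hr at 37 C, 5% CO2, then Hoechst-stained 40 min. Nuclear DNA content imaged by fluorescence scanning (405 nm excitation, 500-530 nm emission); re-replication scored as increased high-intensity nuclei.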
KB-3-1 cytotox: kills parental KB-3-1 adenocarcinoma cells; actives 1.4% (n = 400,000); Potency, µM (highest dose often 46.1 µM), usual class: cytotoxic; AID 1347075; KB-3-1 viability, CellTiter-Glo ATP luminescence, 72 h; also: nearly all actives have a fitted effect of over 60% in size
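Using CellTiter-Glo luminescence, growth of non-resistant KB-3-1 adenocarcinoma cells is assessed 72 h after pin-tool compound addition at 37 °C. Normalized responses across the concentration series yield fitted curves.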
HT1080 IDH1KD tx: HT-1080 IDH1 knockdown cell toxicity (counter line). actives 2% (n = 360,000). HT-1080 IDH1 knockdown viability, ATP luminescence, 48 h. Potency, µM (highest dose often 46.1 µM), hits mostly cytotoxic
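Using the IDH1-knockdown HT-1080 line run in the same batch and compound series as the NT line, viability after 48 h at 37 °C was determined by CellTiter-Glo luminescence and expressed as % activity.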
KB-V1 cytotox: kills drug-selected multidrug resistant KB-V1 cells; KB-V1 MDR cells viability, CellTiter-Glo, 72 h; Potency, µM (titrated, usually from 46.1 µM), most hits filed as cytotoxic; actives 3.4% (n = 400,000); also: nearly all actives have a fitted effect of over 60% in size
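Readout: CellTiter-Glo luminescence, 10 min after addition. Cells: KB-V1 MDR subline, 72 h at 37 degrees C with compound. Analysis: corrected, normalized data fitted to concentration-effect curves.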
Numbers stand for hits; i = inactive; ? = inconclusive; nt = not tested or not shown; ! = not active in a repeat; [ ] = dose if it differs, or a comment. Calls follow the shape of the dose curve; as a rule, active = well fitted curve in the direction sought with a large enough effect; inconclusive = small, poorly fitted or top-dose-only effect, or another doubt; inactive = no such curve, though single readings can be large; an effect the other way counts as inactive or inconclusive.

SMILES	MCF10A rereplic	HT1080-NT tox	SW480 rereplic	KB-3-1 cytotox	HT1080 IDH1KD tx	KB-V1 cytotox
COc1ccc(C(=O)c2ccc(N(C)C)cc2)c(OC)c1	2.2µM	3.5µM	4.5µM	5.6µM	2.5µM	?
COc1ccc(C2Nc3ccccc3C(=O)N2Cc2ccccc2)cc1CSc1ccccn1 (stereo not drawn)	i	i	i	i	i	4.6µM
CN1CCN(/N=C/c2ccc(-c3ccccc3)cc2)CC1	?	i	?	i	i	i
Fc1ccc(NC(=S)NC2CCN(Cc3ccccc3)CC2)cc1	i	i	i	i	i	i
Cn1c(=O)cc(OCCCC(=O)NC2CCCC2)c2ccccc21	?	?	i	i	i	15µM
O=C(Oc1ccc(F)cc1)c1cccnc1	i	i	i	i	i	i
c1ccc2c(c1)nc(N1CCOCC1)c1c3ccccc3[nH]c21	3.7µM	i	?	i	i	21µM
O=C(CNC(=O)Cc1cccc2ccccc12)NCc1ccc(F)cc1	i	i	i	i	i	?
Cn1c(=O)c2c(SCC(=O)NCc3ccc(F)cc3)nc(-c3ccccc3Cl)nc2n(C)c1=O	nt	nt	nt	i	nt	i
CC(NC(=O)c1ccc(F)cc1)C(=O)NC1=NCCS1 (stereo not drawn)	i	i	6.5µM	i	i	i
O=c1cc(O)c2sc(Nc3cccc(C(F)(F)F)c3)nc2[nH]1	i	i	?	i	i	i
COC(=O)N1CCCc2cc(S(=O)(=O)N3CCN(c4ccccc4)CC3)ccc21	nt	nt	nt	i	nt	?
CC(C)(C)n1nnnc1C(c1cccnc1)N(Cc1ccccc1)Cc1ccco1 (stereo not drawn)	i	i	i	i	i	?
COc1ccc(-c2cc3c(=O)n(CC(=O)NCCCN4CCC(Cc5ccccc5)CC4)ncn3n2)cc1	i	?	5.8µM	21µM	?	i
Cc1cccc(-c2cc(C(=O)Nc3ccc4c(c3)OCCO4)c3ccccc3n2)c1	i	i	i	i	i[9.24 µM]	?
O=C(O)CSc1cc(C(=O)c2ccccc2O)cn2c(=O)c3c(-c4ccccc4)csc3nc12	5.2µM	i	?	i	i	i
CC(=O)Nc1ccc2c(c1)Cc1c(F)cccc1-2	i	i	?	i	i	i
O=C(Cc1cccs1)Nn1c(Cc2cccs2)nc2ccccc2c1=O	i	i	i	i	i	20.6µM
Cc1cc(F)ccc1NC(=O)CN1C(=O)CCc2cc(S(=O)(=O)N3CCOCC3)ccc21	nt	nt	nt	i	nt	i
COc1cc(S(=O)(=O)n2ccnc2C(C)C)ccc1Br	nt	nt	nt	i	nt	i
COc1ccc(C2Nc3ccccc3C(=O)N2c2ccc(F)cc2)cc1CSc1ccccn1 (stereo not drawn)	?	i	i	i	i	i
Cc1oc(-c2ccc(Cl)cc2)nc1CN1CCCC(C(=O)NCc2cccnc2)C1 (stereo not drawn)	i	?	i	2.59µM	?	2.31µM
CCC(C)(C)c1ccc(OCCCC[n+]2ccc(C)cc2)c(C(C)(C)CC)c1	23.1µM	?	i	11.6µM	?	i
C=CCN1C(=O)N(/C=C/C)c2cccc3cccc1c23	21µM	i	i	i	i	?
CCCC[C@@H]1Cc2[nH][nH]c(=O)c2[C@H](c2cccc3ccccc23)O1	nt	?	nt	i	25.9µM	i
SMILES	MCF10A rereplic	HT1080-NT tox	SW480 rereplic	KB-3-1 cytotox	HT1080 IDH1KD tx	KB-V1 cytotox
CCC(=O)N1CCC1(C)C(=O)Nc1cnc2ccccc2c1 (stereo not drawn)	nt	?	nt	i	i	i
Cc1cc(-c2ccc(C)c(S(=O)(=O)N3CCN(c4ccccn4)CC3)c2)on1	i	?	i	i	?	i
CCNC(=S)N1CCCC(C(N)=O)C1 (stereo not drawn)	i	i	i	i	i	i
CCOC(=O)/C=C1\NC(C)(C)Cc2cc(OC)c(OC)cc21	i	i	i	i	i	i
Cc1cc(C(=O)CCl)c(C)n1-c1cccc(S(=O)(=O)N2CCOCC2)c1	?	23µM	i	i	?	16µM
O=C(COc1ccc(Cl)cc1)N1CCN(c2ccc([N+](=O)[O-])c(N3CCCCC3)c2)CC1	i	i	i	i	i	i
COc1ccccc1NC(=O)Cn1nnc(-c2ccccc2NC(=O)c2ccco2)n1	?	i	i	i	i	?
Cc1cccc(C)c1NC(=S)N=Nc1c(O)n(C)c2ccc(S(=O)(=O)N3CCOCC3)cc12	?	i	i	?	i	3.7µM
CCOc1ccc(Nc2nc(N3CCOCC3)nc(N3CCOCC3)n2)cc1	i	i	i[9.22 µM]	i	i	i
CSc1nc(N(C)NC(=O)c2ccc(F)cc2)c2ccccc2n1	1.8µM	?	2.3µM	0.65µM	0.52µM	1µM
CC(=O)Nc1cccc(-c2ccnc3c2CC(C(=O)NCc2cccs2)O3)c1 (stereo not drawn)	nt	?	nt	5.8µM	0.65µM	i
O=C1NC(Cc2ccc(O)cc2)c2nc3ccc(F)cc3c(=O)n2-c2cc3ccccc3cc21 (stereo not drawn)	nt	11.6µM	nt	13µM	16.4µM	?
CCC(=O)N1c2ccccc2CC1C(=O)NCc1ccc(N(C)C)cc1 (stereo not drawn)	nt	nt	nt	i	nt	i
CN1CCN([C@@H](c2ccccc2)c2ccc(Cl)cc2)CC1	i	nt	i	nt	nt	nt
Cc1cc(Cl)c(S(=O)(=O)N2CCN(c3ccc(F)cc3)CC2)cc1OCC(=O)NC1CCCCC1	i	?	i	0.731µM	i	?
O=C(N/N=C/c1cccs1)c1cc(-c2ccc3ccccc3c2)n[nH]1	?	?	?	i	?	?
COc1ccc(NC(=S)NCc2cccs2)cc1	?	i	?	i	i	i
Cn1c(=N)c(S(=O)(=O)c2ccccc2)cc2c(=O)n3ccccc3nc21	18µM	i	?	i	i	i
CC(=C\c1ccco1)/C=C(\C#N)C(=O)NCCc1c[nH]c2ccccc12	?	i	i	i	i	23.1µM
CSc1cccc(NC(=O)COC(=O)C2CCN(S(=O)(=O)c3ccccc3)CC2)c1	i	i	?	?	i	i
COCC(=O)Nc1cc(Sc2ccccc2)ccc1N=C(NC(=O)OC)NC(=O)OC	7.5µM	nt	17µM	nt	nt	nt
CC1CCC(C(C)C)C(OCC(O)CN2CCOCC2)C1 (stereo not drawn)	i	i	i	?	i	i
COc1ccc(-c2ccc(NC(=O)c3ccco3)cc2)nn1	i	18µM	?	10µM	21µM	?
Cc1ccc(CNC(=O)C(=O)NCC(c2cccs2)S(=O)(=O)c2ccc(C)cc2)cc1 (stereo not drawn)	nt	nt	nt	i	nt	i
CC(C)OCCCNC(=O)c1c(N)n(/N=C/c2cccs2)c2nc3ccccc3nc12	8.2µM	i	?	i	i	?
O=C(CN1C(=O)CCn2nc(-c3ccccc3)cc21)NCc1ccc(F)cc1	nt	nt	nt	i	nt	i
Cc1ccc(S(=O)(=O)Nc2cc3c(cc2NCc2ccccc2)n(C)c(=O)n3C)c(C)c1	nt	nt	nt	i	nt	?
